In assay [1] the target is human Thyroid Receptor alpha (THRa1), THRA (gene 7067) (UniProt P10827). Put plainly: ATG_THRa1_TRANS: Attagene TRANS-FACTORIAL HepG2 Assay for human Thyroid Receptor alpha (THRa1) (AID 2283014; active = hit-call score of the fitted dose curve at least 0.9, where 1 is the maximum). A digest of the protocol:
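HepG2 cells transiently transfected with chimeric NR-Gal4 and GAL4-UAS reporter units, dosed 24 h. Reporter mRNA quantified by RT-PCR, fluorescent labeling, HpaI digestion and capillary electrophoresis; gain-of-signal fit versus DMSO.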

Assay [2] addresses human Vitamin D Receptor (VDR), VDR (gene 7421) (UniProt P11473). As to the kind of experiment: ATG_VDR_TRANS: Attagene TRANS-FACTORIAL HepG2 Assay for human Vitamin D Receptor (VDR) (AID 2283022; active = hit-call score of the fitted dose curve at least 0.9, where 1 is the maximum). Put shortly: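 HepG2 cells were transiently transfected with GAL4-UAS reporter units and a chimeric VDR-Gal4 construct, then dosed for 24 hours. Reporter mRNA was quantified by RT-PCR, fluorescent labeling, HpaI digestion and capillary electrophoresis; gain of signal analysed vs DMSO.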

Read-out in assay [3]: E-selectin (Homo sapiens) (UniProt P16581)
Put plainly: BSK_3C_Eselectin: BioMAP Diversity Plus: 3C Assay for Eselectin Biomarker Activity (AID 2283015).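 Note: cell surface E-selectin protein quantified by ELISA 24 h after dosing.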 The following applies: primary human endothelial cells (HUVEC); actives raise or lower the signal. A digest of the protocol: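 Primary human umbilical vein endothelial cells (3C system), read 24 h after compound addition; E-selectin measured by ELISA. Bidirectional curve fitting against DMSO baseline; cytotoxicity by parallel SRB total-protein staining.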

Read-out in assay [4]: Interleukin-1 alpha (IL1a), IL1A (gene 3552)
Put plainly: BSK_BE3C_IL1a: BioMAP Diversity Plus: BE3C Assay for Interleukin-1 alpha (IL1a) Biomarker Activity (AID 2283016). The conditions noted are these: primary human bronchial epithelial cells; actives raise or lower the signal. A digest of the protocol:
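ELISA read-out of IL-1a from human lung bronchial epithelial primary cells, 24 h post-dose. Gain or loss of signal fitted relative to DMSO negative control.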

Read-out in assay [5]: Monocyte Chemoattractant Protein-1 (MCP1), CCL2 (gene 6347)
As to the kind of experiment: BSK_3C_MCP1: BioMAP Diversity Plus: 3C Assay for Monocyte Chemoattractant Protein-1 (MCP1) Biomarker Activity (AID 2283017). The conditions noted are these: primary human endothelial cells (HUVEC); actives raise or lower the signal. Put shortly:
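Human umbilical vein endothelial cells (3C system) exposed to chemicals for 24 h; MCP-1 quantified by ELISA against the DMSO baseline with bidirectional fitting, and parallel SRB staining used to assess cytotoxicity.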

Read-out in assay [6]: Monocyte Chemoattractant Protein-1 (MCP1), CCL2 (gene 6347)
Put plainly: BSK_4H_MCP1: BioMAP Diversity Plus: 4H Assay for Monocyte Chemoattractant Protein-1 (MCP1) Biomarker Activity (AID 2283018). The conditions noted are these: primary human endothelial cells (HUVEC); actives raise or lower the signal. Put shortly: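 HUVEC primary cells, 24 h post-dose, MCP-1 by ELISA. Gain or loss of signal fitted bidirectionally vs DMSO baseline. Cytotoxicity: SRB stain (0.1% after 10% TCA fixation), read 560 nm, parallel cultures.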

Read-out in assay [7]: Human Leukocyte Antigen - DR isotype (HLADR), HLA-DRA (gene 3122)
As to the kind of experiment: BSK_3C_HLADR: BioMAP Diversity Plus: 3C Assay for Human Leukocyte Antigen - DR isotype (HLADR) Biomarker Activity (AID 2283019). The following applies: primary human endothelial cells (HUVEC); actives raise or lower the signal. Put shortly: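 HUVEC monoculture, HLA-DR measured by ELISA 24 h after chemical dosing. Fitted bidirectionally against DMSO baseline; parallel SRB staining assessed cytotoxicity, with 3C proliferation read by SRB at 48 h.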

Read-out in assay [8]: Interleukin-8 (IL8), CXCL8 (gene 3576)
Put plainly: BSK_3C_IL8: BioMAP Diversity Plus: 3C Assay for Interleukin-8 (IL8) Biomarker Activity (AID 2283020). The following applies: primary human endothelial cells (HUVEC); actives raise or lower the signal. A digest of the protocol:
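HUVEC, 3C stimulation; 24 h compound exposure; IL-8 read by ELISA; gain or loss of signal fitted relative to DMSO control.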

Read-out in assay [9]: Monokine induced gamma interferon (MIG), CXCL9 (gene 4283)
As to the kind of experiment: BSK_3C_MIG: BioMAP Diversity Plus: 3C Assay for Monokine induced gamma interferon (MIG) Biomarker Activity (AID 2283021). The conditions noted are these: primary human endothelial cells (HUVEC); actives raise or lower the signal. A digest of the protocol: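 HUVEC, 3C system; 24 h chemical exposure; MIG by ELISA; bidirectional fit vs DMSO baseline.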

Assay [10] is described as follows: BSK_3C_SRB: Viability Assessment in the BioMAP Diversity Plus: 3C Assay (AID 2283023).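 Note: fitted both ways against DMSO so a hit may be signal rise or drop.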 The following applies: primary human endothelial cells (HUVEC). A digest of the protocol:
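Human umbilical vein endothelial cells in the 3C system, treated 24 h. Total protein measured by 0.1% sulforhodamine B staining after 10% TCA fixation, read at 560 nm; bidirectional fit versus DMSO.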

Read-out in assay [11]: Matrix Metallopeptidase 1 (MMP1), MMP1 (gene 4312)
As to the kind of experiment: BSK_BE3C_MMP1: BioMAP Diversity Plus: BE3C Assay for Matrix Metallopeptidase 1 (MMP1) Biomarker Activity (AID 2283024). The following applies: primary human bronchial epithelial cells; actives raise or lower the signal. Put shortly: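 ELISA read-out of MMP1 in human lung bronchial epithelial primary cultures, 24 h post-dose; bidirectional curve fit vs DMSO baseline, gain or loss of signal scored.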

Read-out in assay [12]: Pselectin, SELP (gene 6403)
Put plainly: BSK_4H_Pselectin: BioMAP Diversity Plus: 4H Assay for Pselectin Biomarker Activity (AID 2283026). The conditions noted are these: primary human endothelial cells (HUVEC); actives raise or lower the signal. Put shortly:
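HUVEC, 24 h chemical exposure; P-selectin read by ELISA. Bidirectional curve fit vs DMSO baseline; gain or loss of signal scored.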

Assay [13] in a line: BSK_4H_SRB: Viability Assessment in the BioMAP Diversity Plus: 4H Assay (AID 2283027).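 Note: cells exposed to compound for 24 h before staining.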 The following applies: primary human endothelial cells (HUVEC). A digest of the protocol: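 HUVEC, 24 h post-dose; 10% TCA fix, 0.1% SRB stain, A560 nm. Total protein = overt cytotoxicity, parallel to biomarker read. Bidirectional fit vs DMSO baseline.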
Assay [14] is described as follows: BSK_BE3C_SRB: Viability Assessment in the BioMAP Diversity Plus: BE3C Assay (AID 2283028). The following applies: primary human bronchial epithelial cells. Put shortly: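 Human bronchial epithelial primary cells in confluent culture, 24 h after chemical dosing; total protein by 0.1% SRB staining after 10% TCA fixation, read at 560 nm. Bidirectional fitting versus DMSO baseline.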

Read-out in assay [15]: Thrombomodulin, THBD (gene 7056)
As to the kind of experiment: BSK_3C_Thrombomodulin: BioMAP Diversity Plus: 3C Assay for Thrombomodulin Biomarker Activity (AID 2283029). The following applies: primary human endothelial cells (HUVEC); actives raise or lower the signal. A digest of the protocol:
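HUVEC, 3C conditions; compound 24 h; thrombomodulin by ELISA; bidirectional curve fit vs DMSO baseline; parallel SRB total-protein staining for cytotoxicity.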

Read-out in assay [16]: Urokinase-type plasminogen activator receptor (uPAR), PLAUR (gene 5329)
Put plainly: BSK_4H_uPAR: BioMAP Diversity Plus: 4H Assay for Urokinase-type plasminogen activator receptor (uPAR) Biomarker Activity (AID 2283030). The following applies: primary human endothelial cells (HUVEC); actives raise or lower the signal. A digest of the protocol:
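Human umbilical vein endothelial cells in the 4H system, 24 h after chemical dosing. Cell-surface uPAR measured by ELISA, fitted in both directions versus DMSO; cytotoxicity checked by SRB total protein in parallel cultures.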

Read-out in assay [17]: Vascular endothelial growth factor receptor 2 (Homo sapiens) (UniProt P35968)
Put plainly: BSK_4H_VEGFRII: BioMAP Diversity Plus: 4H Assay for Vascular endothelial growth factor receptor 2 (VEGFR2) Biomarker Activity (AID 2283031). The following applies: primary human endothelial cells (HUVEC); actives raise or lower the signal. Put shortly:
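Primary human umbilical vein endothelial cells (4H system), 24 h exposure; cell-surface VEGFR2 measured by ELISA. Bidirectional fitting versus DMSO; cytotoxicity checked in parallel by SRB total-protein staining.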

Read-out in assay [18]: Human Leukocyte Antigen - DR isotype (HLADR), HLA-DRA (gene 3122)
As to the kind of experiment: BSK_BE3C_HLADR: BioMAP Diversity Plus: BE3C Assay for Human Leukocyte Antigen - DR isotype (HLADR) Biomarker Activity (AID 2283032). The following applies: primary human bronchial epithelial cells; actives raise or lower the signal. A digest of the protocol:
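Primary human bronchial epithelial cells (BE3C); 24 h chemical exposure; HLA-DR by ELISA; bidirectional curve fit vs DMSO baseline.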

A short description of assay [19]: BSK_3C_Vis: BioMAP Diversity Plus: 3C Assay for Morphology Visualization (AID 2283025).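 Note: fitted both ways so gain or loss versus DMSO counts.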 The conditions noted are these: primary human endothelial cells (HUVEC). A digest of the protocol:
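HUVEC, 3C system; light microscopy of morphology at 24 h post-dose. Bidirectional fit vs DMSO baseline. Secondary readout, background-control function.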

Structures are written as SMILES. Results filed as inconclusive are left out. Activity calls are given as the source filed them. Rule for the calls, unless noted: active = hit-call score of the fitted dose curve at least 0.9, where 1 is the maximum; inactive = score below 0.9.

Sequence of human Vitamin D Receptor (VDR), VDR (gene 7421) (P11473 whole entry, looked up, the tested form may be a part): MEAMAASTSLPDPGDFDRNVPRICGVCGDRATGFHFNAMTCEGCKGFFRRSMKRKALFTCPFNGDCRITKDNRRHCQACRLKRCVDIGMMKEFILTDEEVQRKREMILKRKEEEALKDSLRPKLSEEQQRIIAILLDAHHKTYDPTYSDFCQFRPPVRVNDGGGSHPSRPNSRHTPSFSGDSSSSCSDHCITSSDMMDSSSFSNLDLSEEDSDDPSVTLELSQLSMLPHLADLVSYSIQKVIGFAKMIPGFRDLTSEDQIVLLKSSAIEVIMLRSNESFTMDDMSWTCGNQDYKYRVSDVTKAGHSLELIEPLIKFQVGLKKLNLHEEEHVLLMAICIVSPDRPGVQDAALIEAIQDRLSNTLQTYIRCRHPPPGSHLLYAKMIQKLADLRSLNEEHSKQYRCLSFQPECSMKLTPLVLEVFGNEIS
Sequence of E-selectin (Homo sapiens) (P16581 whole entry, looked up): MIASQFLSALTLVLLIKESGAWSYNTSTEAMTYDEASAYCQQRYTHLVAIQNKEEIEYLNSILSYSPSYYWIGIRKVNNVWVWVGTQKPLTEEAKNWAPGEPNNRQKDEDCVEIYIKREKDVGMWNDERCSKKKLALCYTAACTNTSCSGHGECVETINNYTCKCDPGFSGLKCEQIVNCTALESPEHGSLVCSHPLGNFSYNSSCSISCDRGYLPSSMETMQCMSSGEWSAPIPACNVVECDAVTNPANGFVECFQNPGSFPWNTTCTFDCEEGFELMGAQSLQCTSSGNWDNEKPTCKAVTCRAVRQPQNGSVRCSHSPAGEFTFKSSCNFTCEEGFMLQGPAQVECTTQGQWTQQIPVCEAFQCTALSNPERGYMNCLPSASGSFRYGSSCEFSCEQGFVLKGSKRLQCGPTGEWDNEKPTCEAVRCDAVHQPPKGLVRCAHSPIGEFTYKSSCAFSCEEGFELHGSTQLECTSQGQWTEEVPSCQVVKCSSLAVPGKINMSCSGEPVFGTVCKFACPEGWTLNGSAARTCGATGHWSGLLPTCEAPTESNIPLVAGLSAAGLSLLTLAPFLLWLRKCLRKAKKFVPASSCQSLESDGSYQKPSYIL
Sequence of human Thyroid Receptor alpha (THRa1), THRA (gene 7067) (P10827 whole entry, looked up, the tested form may be a part): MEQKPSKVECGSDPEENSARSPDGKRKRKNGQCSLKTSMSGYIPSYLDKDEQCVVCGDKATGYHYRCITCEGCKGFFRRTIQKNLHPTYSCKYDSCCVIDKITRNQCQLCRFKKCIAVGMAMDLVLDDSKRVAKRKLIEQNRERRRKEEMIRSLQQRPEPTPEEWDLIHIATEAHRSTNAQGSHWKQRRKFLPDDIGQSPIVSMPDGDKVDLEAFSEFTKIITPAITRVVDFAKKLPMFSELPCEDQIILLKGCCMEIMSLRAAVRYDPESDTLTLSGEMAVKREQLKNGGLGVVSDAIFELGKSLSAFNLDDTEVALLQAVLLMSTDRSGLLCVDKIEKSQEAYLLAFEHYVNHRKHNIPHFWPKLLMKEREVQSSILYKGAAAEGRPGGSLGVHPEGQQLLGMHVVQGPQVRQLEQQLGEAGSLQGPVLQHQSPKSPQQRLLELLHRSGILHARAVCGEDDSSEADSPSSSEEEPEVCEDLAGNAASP

Take `c1cc(C(c2ccc(OCC3CO3)cc2)C(c2ccc(OCC3CO3)cc2)c2ccc(OCC3CO3)cc2)ccc1OCC1CO1` (stereo unspecified): the call in assay [1] and in assay [2] was inactive.
Take `CO[Si](OC)(OC)c1ccccc1`: the result in assay [1], in assay [3], in [4], in assay [5], in assay [6] and in assay [7] was inactive. The outcome in assay [8], in assay [9], in assay [2], in [10], in assay [11] and in assay [12] was inactive. Also, the outcome in assay [13], in assay [14], in assay [15], in [16], in assay [17] and in [18] was inactive.
As for `O=C1CCCC(=O)O1`, the outcome in assay [1] and in assay [2] was inactive.
Consider `CCC(C)C=O` (stereo unspecified), for which the call in [2] was inactive.
Same read-out and setting: under `CCCCCCOc1cc(C)c(O)c(C)c1C` stands “inactive”.
As for `NC(CO)(CO)CO`, in assay [2], the compound was classed as inactive.
On to `CC1(C)S[C@@H]2[C@H](NC(=O)COc3ccccc3)C(=O)N2[C@H]1C(=O)O`, for which, in assay [2], the outcome was inactive.
For the compound `CC(=O)OCc1ccco1`, in assay [2], the outcome was inactive.
As for `COc1ccc(C(Cl)=C(c2ccc(OC)cc2)c2ccc(OC)cc2)cc1`, the result in assay [2] was inactive.
In the case of `COc1ccc2nc(N)sc2c1`, the outcome in assay [3], in assay [4], in assay [5], in assay [6], in [7] and in assay [8] was inactive. Besides, the result in assay [9], in assay [10], in assay [11], in assay [19], in assay [12] and in assay [13] was inactive. In addition, the result in [14], in assay [15], in [16], in assay [17] and in [18] was inactive.
Turning to `COCCOCCOCCOCCOC`, the call in assay [2] was inactive.
Still for that read-out and setting: under `c1ccc(CNCc2ccccc2)cc1` stands “inactive”.
Take `CCCNC(=O)NS(=O)(=O)c1ccc(Cl)cc1`: the result in assay [2] was inactive.
Consider `CC(=O)Oc1ccc(C(C)=O)cc1`, for which the call in [2] was inactive.
On the same count and under the same terms, under `CC(=O)OC(C)C` stands “inactive”.
With `CC1OC1C1CCC2(C)OC2C1` (stereo unspecified), the result in assay [3], in [4], in assay [5], in assay [6], in [7] and in [8] was inactive. Moreover, the outcome in assay [9], in assay [10], in assay [11], in assay [19], in assay [12] and in assay [13] was inactive. Further, the outcome in [14], in assay [15], in assay [17] and in assay [18] was inactive. In assay [16], the AC50 was 90.7 nM (active).
`O=C(C(Cl)Cl)N1CCOC12CCCCC2`: in assay [2], the outcome was inactive.
The same measure, in the same setting: under `O=Cc1ccc(CO)o1` stands “inactive”; under `CCCCC(CC)CCC(CC(C)C)OS(=O)(=O)O` (stereo unspecified), “inactive”.
For the compound `C[Si](C)(CCCN)O[Si](C)(C)CCCN`, the result in assay [2] was inactive.

The values are drawn from PubChem BioAssay (EPA / NIEHS).
